# Values quoted from earlier work, collected in PubChem BioAssay AID977608.
# The campaign covered roughly 4,300 compounds. About 4,300 (100%) were called active. No cut-off is given here; in the data, nearly all actives have IC50 up to about 1400 µM. So high a share suggests a set chosen from earlier hits. The list shows a part of the results.
# Assay: literature IC50 values for PDB complexes, PDB-derived complexes (AID 977608)
# Settings: PDB protein-ligand complexes
# [1] = protein: metallodependent class II fructose-1,6-bisphosphate aldolase (FBA-tb), PDB entry 4a22 unless noted
smiles,measurement,setting,value
COCCN/C=C1/C(=O)N(C)c2ccc(C(F)(F)F)cc2N(c2ccccc2)C1=O,IC50,[1],"0.89 µM [protein: HIV-1 capsid protein (N-terminal domain), PDB entry 4inb] (active)"
C[N+](C)(C)CCCP(O)O,IC50,[1],"0.52 µM [protein: human gamma-butyrobetaine hydroxylase, PDB entry 4bgk] (active)"
O=C(O)c1ccc2cccc(O)c2n1,IC50,[1],"10 µM [protein: M. tuberculosis's class IIa fructose 1,6-bisphosphate aldolase, MtFBA, PDB entry 4lv4] (active)"
c1csc(-c2cc(CNC34CC5CC(CC(C5)C3)C4)no2)c1,IC50,[1],"16 µM [protein: Membrane ion channel M2, PDB entry 2ly0] (active)"
COCN1CCC(C(N)=O)CC1,IC50,[1],"300 µM [protein: ACETYLCHOLINESTERASE, PDB entry 3zlv] (active)"
Cc1cc(S(=O)(=O)N(Cc2ccccc2)[C@H](C)C(=O)NO)ccc1F,IC50,[1],15.2 µM [PDB entry 4pkr] (active)
Cc1cc(S(=O)(=O)N(Cc2cccc(N)c2)[C@H](C)C(=O)NO)ccc1F,IC50,[1],30 µM [PDB entry 4pku] (active)
Cc1cc(S(=O)(=O)N(Cc2ccc(CN)cc2)[C@H](C)C(=O)NO)ccc1F,IC50,[1],5.6 µM [PDB entry 4pkv] (active)
Cc1cc(S(=O)(=O)N(Cc2ccc([N+](=O)[O-])cc2)[C@H](C)C(=O)NO)ccc1F,IC50,[1],14.9 µM [PDB entry 4pkt] (active)
Cc1cc(S(=O)(=O)N(Cc2cccnc2)[C@H](C)C(=O)NO)ccc1F,IC50,[1],15.2 µM [PDB entry 4pks] (active)
FC(F)(F)c1nc2ccccc2[nH]1,IC50,[1],"138 µM [protein: 3-OXOACYL-[ACYL-CARRIER-PROTEIN] REDUCTASE FABG, PDB entry 4bnt] (active)"
CCOC(=O)CC[C@H](C[C@@H]1CCNC1=O)NC(=O)[C@@H](CC(=O)[C@@H](NC(=O)c1cc(C)on1)C(C)C)Cc1ccc(F)cc1,IC50,[1],"1.67 µM [protein: 3C proteinase, PDB entry 4ght] (active)"
O=C(CO[P+](O)(O)O)N(O)CCCCO[P+](O)(O)O,IC50,[1],0.0032 µM (active)
CCC(CC)O[C@@H]1CC(C(=O)O)C[C@H](N)[C@H]1NC(C)=O (stereo partly drawn),IC50,[1],"0.0005 µM [protein: Neuraminidase, PDB entry 4hzx] (active)"
CCC(CC)O[C@@H]1CC(C(=O)O)=C[C@H](N)[C@@H]1NC(C)=O,IC50,[1],"0.0009 µM [protein: Influenza Neuraminidase H3N8, PDB entry 4m3m] (active)"
CCC(CC)O[C@@H]1C[C@@H](C(=O)O)C[C@H](N)[C@H]1NC(C)=O,IC50,[1],"0.00079 µM [protein: Neuraminidase, PDB entry 4mwq] (active)"
CCC(CC)O[C@@H]1C[C@H](C(=O)O)C[C@H](N)[C@H]1NC(C)=O,IC50,"protein: Neuraminidase7, PDB entry 4qn7",0.00084 µM (active)
same,IC50,"protein: Neuraminidase, PDB entry 4mww",215 µM (active)
